From PubChem BioAssay (NCATS)
Inconclusive results are not listed. Active and inactive are the calls of the source. Unless noted, calls follow the shape of the dose curve; as a rule, active = well fitted curve in the direction sought with a large enough effect; inconclusive = small, poorly fitted or top-dose-only effect, or another doubt; inactive = no such curve, though single readings can be large; an effect the other way counts as inactive or inconclusive.

Experiments:
[1] = Viability counterscreen for antagonist of constitutive androstane receptor (CAR) against the NCATS DSHEA and TCM libraries (AID 1794837);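 also: compound exposure lasted 24 h before viability reading; 0% is about no effect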
How it was run: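 Cell viability, CellTiter-Fluor, Ex/Em 405/540 nm, 1 h at 37C. HepG2-CYP2B6-hCAR, 2,500 cells/well; cpds + CITCO 48 uM final (antagonist mode), 24 h, 37C/5% CO2.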

[2] = molecular target: Nuclear receptor subfamily 1 group I member 3 (Homo sapiens) (UniProt Q14994); test: Primary qHTS for agonist of constitutive androstane receptor (CAR) against the NCATS DSHEA and TCM libraries (AID 1794839);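 also: HepG2 cells expressing human CAR with a CYP2B6 reporter plus PK11195 antagonist; 0% is about no effect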
How it was run: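 Luminescence from ONE-Glo luciferase was the agonist read-out in HepG2-CYP2B6-hCAR cells exposed 24 h to test substances. Wells also held the CAR antagonist PK11195 at 0.75 µM final. Viability was by CellTiter-Fluor fluorescence.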

[3] = HepG2 viability counterscreen (readout 2: ATP content) against the NCATS DSHEA and TCM libraries (AID 1794840); also: 0% is about no effect
How it was run: (§1)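 1,000 HepG2 cells/well, 4 h attach; compounds ~24 h, 37C/5% CO2. Readout 1: GF-AFC 25 uM final, 30 min, fluorescence 380/510 nm. Readout 2: CellTiter-Glo, 30 min RT, luminescence.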

[4] = HepG2 viability counterscreen (readout 1: protease activity) against the NCATS DSHEA and TCM libraries (AID 1794841);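 also: cells exposed to compounds for about 24 h before the protease read; 0% is about no effect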
How it was run: as §1

[5] = molecular target: Cytochrome P450 3A4 (Homo sapiens) (UniProt P08684); test: qHTS for inhibitors of CYP3A4 against the NCATS DSHEA and TCM libraries (AID 1919971); also: potency is read from the fitted curve at half-maximal effect
How it was run: (§2)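 Isoform-specific enzyme and substrate levels; enzyme-free wells as background. Reaction: 1x NADPH regenerating system, 30-45 min, room temperature, shielded from light; luminescent detection reagent added, 30 min.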

[6] = molecular target: Cytochrome P450 2D6 (Homo sapiens) (UniProt P10635); test: qHTS for inhibitors of CYP2D6 against the NCATS DSHEA and TCM libraries (AID 1919972); also: % is scaled to controls: 0 for no effect and ±100 for the full control effect
How it was run: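 qHTS, concentration–response format with most substances from 19.5 nM. CYP2D6 + pro-luciferin substrate, 15 min with compound, then 1x NADPH regen, 30–45 min RT dark. Glo detection 30 min, luminescence. Quinidine control.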

[7] = molecular target: Cytochrome P450 2C19 (Homo sapiens) (UniProt P33261); test: qHTS for inhibitors of CYP2C19 against the NCATS DSHEA and TCM libraries (AID 1919974);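 also: luminescence from luciferin released by CYP2C19 oxidation of a pro-luciferin substrate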; also: potency is read from the fitted curve at half-maximal effect
How it was run: as §2

[8] = KB-3-1 P-gp reporter qHTS against the NCATS DSHEA and TCM libraries (AID 1919975); also: 0% is about no effect
How it was run: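 CellTiter-Glo luminescence viability readout; KB-3-1 parental cells, 500/well, attached ~4 h, then compound for ~72 h, 37C, 5% CO2. Bortezomib intraplate control.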

[9] = molecular target: Cytochrome P450 1A2 (Homo sapiens) (UniProt P05177); test: qHTS for inhibitors of CYPIA2 against the NCATS DSHEA and TCM libraries (AID 1919976);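 also: light from luciferin formed by CYP1A2 from a pro-luciferin substrate; series mostly up to about 37 µM; % is scaled to controls: 0 for no effect and ±100 for the full control effect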
How it was run: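 Furafylline served as the plate control. Compounds met CYP1A2 and pro-luciferin substrate 15 min before NADPH regeneration solution (1x) was added; after 30-45 min at RT, P450-Glo reagent was added for 30 min and luminescence was measured.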

[10] = qHTS Counterscreen for compound interference against the NCATS DSHEA and TCM libraries (AID 1919978); settings: firefly luciferase detection reagent interference, luminescence;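 also: compounds preincubated with 1 µM D-luciferin or buffer before detection reagent; % of control where 0% means no effect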
How it was run: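 Luminescence counterscreen for detection-kit interference: compounds at 19.5 nM–39.8 uM final, 15 min RT with 1 uM D-luciferin or buffer only; detection reagent added, 30 min RT, then read.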

[11] = Dual reporter qHTS for agonist of Pregnane X Receptor (hPXR) against the NCATS DSHEA and TCM libraries: Fluorescence readout (AID 1920058); also: 0% is about no effect
How it was run: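 In this qHTS counter-read, reporter-bearing HepG2 cells in charcoal-stripped serum received substances for approximately 24 h before viability was assessed fluorometrically with CellTiter-Fluor.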

[12] = molecular target: Nuclear receptor subfamily 1 group I member 2 (Homo sapiens) (UniProt O75469); test: Dual reporter qHTS for antagonist of Pregnane X Receptor (hPXR) against the NCATS DSHEA and TCM libraries: Luminescence Readout (AID 1920060);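 also: HepG2 cells carrying hPXR luciferase reporter stimulated with rifampicin at 2 µM; 0% is about no effect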
How it was run: (§3)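 HepG2 hPXR-Luc, 2000 cells/well, charcoal-stripped FBS medium; 5 h attach; RIF 2 uM final; 24 h 37C/5% CO2; CellTiter-Fluor 1 h, fluor 405/540; ONE-Glo 30 min RT, lum.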

[13] = Dual reporter qHTS for antagonist of Pregnane X Receptor (hPXR) against the NCATS DSHEA and TCM libraries: Fluorescence Readout (AID 1920061); also: 0% is about no effect
How it was run: as §3

[14] = molecular target: Mitogen-activated protein kinase 10 (Mus musculus) (UniProt Q61831); test: JNK3 AlphaScreen Assay (AID 530; active = well fitted curve in either direction with a large enough effect, not every such curve was filed as active;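 also: kinase came from lysate of stimulated human HepG2 cells; signal reports phosphorylation of biotinylated GST-cJun 1-79 at Ser73 with 10 µM ATP; series mostly up to about 57 µM; % is scaled to controls: 0 for no effect and ±100 for the full control effect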)
How it was run: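 HepG2 lysate (IL-1b/TNFa pre-activated) + biotin-GST-cJun 1-79 + anti-pSer73 cJun; cpd titration, 15 min RT; ATP 10 uM start; Tris pH 7.6, MgCl2, DTT, vanadate; beads in EDTA buffer; AlphaScreen.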

Cytochrome P450 1A2 (Homo sapiens), sequence (P05177 whole entry, looked up): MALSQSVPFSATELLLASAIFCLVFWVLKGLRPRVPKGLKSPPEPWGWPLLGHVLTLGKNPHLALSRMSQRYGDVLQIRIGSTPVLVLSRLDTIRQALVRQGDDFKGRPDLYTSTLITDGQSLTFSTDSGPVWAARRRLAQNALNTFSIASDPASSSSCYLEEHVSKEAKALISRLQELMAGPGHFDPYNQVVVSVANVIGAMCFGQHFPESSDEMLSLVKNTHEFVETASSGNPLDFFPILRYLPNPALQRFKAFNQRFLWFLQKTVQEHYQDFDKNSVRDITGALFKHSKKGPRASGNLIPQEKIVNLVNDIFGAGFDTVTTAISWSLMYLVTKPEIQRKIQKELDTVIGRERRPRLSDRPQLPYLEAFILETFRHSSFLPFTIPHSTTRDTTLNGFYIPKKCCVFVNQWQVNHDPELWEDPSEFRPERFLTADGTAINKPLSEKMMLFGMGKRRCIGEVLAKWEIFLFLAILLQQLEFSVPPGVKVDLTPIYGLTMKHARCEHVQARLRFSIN
Cytochrome P450 3A4 (Homo sapiens), sequence (P08684 whole entry, looked up, canonical isoform): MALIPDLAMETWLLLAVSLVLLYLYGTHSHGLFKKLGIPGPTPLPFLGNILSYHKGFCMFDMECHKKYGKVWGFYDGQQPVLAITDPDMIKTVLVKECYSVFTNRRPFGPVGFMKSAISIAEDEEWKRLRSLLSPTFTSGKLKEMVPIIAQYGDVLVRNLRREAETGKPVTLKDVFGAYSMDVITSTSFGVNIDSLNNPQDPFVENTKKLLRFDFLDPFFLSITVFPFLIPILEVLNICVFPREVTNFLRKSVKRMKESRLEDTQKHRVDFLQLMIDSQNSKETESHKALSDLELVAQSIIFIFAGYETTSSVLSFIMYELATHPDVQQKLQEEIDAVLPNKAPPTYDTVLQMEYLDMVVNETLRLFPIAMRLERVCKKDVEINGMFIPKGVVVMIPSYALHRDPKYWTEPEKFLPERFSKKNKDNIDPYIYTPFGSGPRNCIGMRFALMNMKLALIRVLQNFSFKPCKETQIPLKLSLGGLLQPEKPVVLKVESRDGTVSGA
Nuclear receptor subfamily 1 group I member 2 (Homo sapiens), sequence (O75469 whole entry, looked up): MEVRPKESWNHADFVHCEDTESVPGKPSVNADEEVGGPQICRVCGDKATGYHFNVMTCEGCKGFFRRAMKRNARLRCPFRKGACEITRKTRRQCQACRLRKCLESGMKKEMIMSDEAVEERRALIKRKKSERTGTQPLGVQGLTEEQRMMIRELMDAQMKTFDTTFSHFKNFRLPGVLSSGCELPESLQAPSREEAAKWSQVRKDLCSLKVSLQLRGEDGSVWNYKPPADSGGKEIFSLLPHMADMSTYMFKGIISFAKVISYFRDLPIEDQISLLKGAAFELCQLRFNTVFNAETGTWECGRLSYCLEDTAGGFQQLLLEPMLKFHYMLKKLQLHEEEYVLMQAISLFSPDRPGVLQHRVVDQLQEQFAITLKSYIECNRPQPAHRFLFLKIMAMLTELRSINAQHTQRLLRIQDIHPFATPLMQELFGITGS
Cytochrome P450 2D6 (Homo sapiens), sequence (P10635 whole entry, looked up): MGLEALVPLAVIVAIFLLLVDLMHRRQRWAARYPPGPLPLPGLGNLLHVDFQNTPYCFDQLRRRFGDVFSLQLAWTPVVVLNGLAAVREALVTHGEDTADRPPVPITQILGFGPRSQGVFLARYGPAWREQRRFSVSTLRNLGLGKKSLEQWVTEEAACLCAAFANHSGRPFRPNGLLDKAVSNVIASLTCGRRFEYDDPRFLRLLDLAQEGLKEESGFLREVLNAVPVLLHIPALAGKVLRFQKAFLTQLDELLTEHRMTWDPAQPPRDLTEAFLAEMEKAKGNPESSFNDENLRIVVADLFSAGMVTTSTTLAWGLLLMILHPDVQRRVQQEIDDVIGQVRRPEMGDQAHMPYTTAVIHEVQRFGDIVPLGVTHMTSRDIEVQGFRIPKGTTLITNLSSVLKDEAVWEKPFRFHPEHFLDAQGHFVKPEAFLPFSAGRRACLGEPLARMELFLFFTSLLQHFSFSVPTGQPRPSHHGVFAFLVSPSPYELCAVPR
Nuclear receptor subfamily 1 group I member 3 (Homo sapiens), sequence (Q14994 whole entry, looked up): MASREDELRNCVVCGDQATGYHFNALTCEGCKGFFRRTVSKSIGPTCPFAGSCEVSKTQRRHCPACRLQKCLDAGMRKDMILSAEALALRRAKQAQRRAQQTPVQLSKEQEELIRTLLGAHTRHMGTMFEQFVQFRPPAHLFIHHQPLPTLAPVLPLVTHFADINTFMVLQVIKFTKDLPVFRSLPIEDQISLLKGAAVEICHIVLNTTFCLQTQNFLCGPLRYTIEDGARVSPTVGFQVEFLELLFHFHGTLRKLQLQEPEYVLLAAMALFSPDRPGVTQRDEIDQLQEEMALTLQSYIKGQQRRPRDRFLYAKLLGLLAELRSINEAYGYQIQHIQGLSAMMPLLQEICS
Cytochrome P450 2C19 (Homo sapiens), sequence (P33261 whole entry, looked up): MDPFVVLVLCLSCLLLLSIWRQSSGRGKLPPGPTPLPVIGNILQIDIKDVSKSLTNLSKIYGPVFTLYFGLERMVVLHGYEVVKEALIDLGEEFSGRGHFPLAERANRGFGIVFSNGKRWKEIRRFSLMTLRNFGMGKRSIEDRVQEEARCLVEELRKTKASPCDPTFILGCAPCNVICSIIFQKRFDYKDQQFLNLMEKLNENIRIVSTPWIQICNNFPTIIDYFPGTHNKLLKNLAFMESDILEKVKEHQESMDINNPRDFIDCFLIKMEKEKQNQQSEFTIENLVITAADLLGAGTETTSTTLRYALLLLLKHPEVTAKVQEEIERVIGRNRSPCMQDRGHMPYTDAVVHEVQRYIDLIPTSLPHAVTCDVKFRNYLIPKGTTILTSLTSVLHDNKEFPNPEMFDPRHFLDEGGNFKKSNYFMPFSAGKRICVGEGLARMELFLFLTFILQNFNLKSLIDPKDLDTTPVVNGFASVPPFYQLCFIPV

C=C1C[C@]23CC[C@H]4[C@@](C)(CCC[C@@]4(C)C(=O)O)[C@@H]2CC[C@@]1(O[C@@H]1O[C@H](CO)[C@@H](O)[C@H](O)[C@H]1O[C@@H]1O[C@H](CO)[C@@H](O)[C@H](O)[C@H]1O)C3
inactive: outcome [1] | Potency [2] | outcome [3] | outcome [4] | Potency [5] | Potency [6] | Potency [7] | outcome [8] | Potency [9] | max response [10] -1.97% | outcome [11] | outcome [12] | outcome [13]

CC1(C)CC[C@]2(C(=O)O)CC[C@]3(C)C(=CCC4[C@@]5(C)CC[C@@H](O)C(C)(C)C5CC[C@]43C)C2C1 (stereo partly drawn)
inactive: outcome [1] | Potency [2] | outcome [3] | outcome [4] | Potency [6] | Potency [7] | outcome [8] | Potency [9] | max response [10] -3.58% | outcome [11] | outcome [12]

O[C@@H]1[C@@H](O)[C@H](OC/C=C/c2ccccc2)O[C@H](CO[C@@H]2OC[C@H](O)[C@H](O)[C@H]2O)[C@H]1O
inactive: outcome [1] | Potency [2] | outcome [3] | outcome [4] | Potency [5] | Potency [6] | Potency [7] | outcome [8] | Potency [9] | max response [10] 4.06% | outcome [11] | outcome [12]

OCC1=C[C@@H](O)[C@@H]2C=CO[C@@H](OC3O[C@H](CO)[C@@H](O)[C@H](O)[C@H]3O)[C@H]12 (stereo partly drawn)
inactive: outcome [1] | Potency [2] | outcome [3] | outcome [4] | Potency [5] | Potency [6] | Potency [7] | outcome [8] | Potency [9] | max response [10] 1.01% | outcome [11] | outcome [12] | outcome [13]

CCCCCCCC/C=C\CCCCCCCCCCCCCC(=O)O
inactive: outcome [1] | Potency [2] | outcome [3] | outcome [4] | Potency [6] | Potency [7] | outcome [8] | Potency [9] | max response [10] -2.19% | outcome [11] | outcome [12] | outcome [13]

O=C(O[C@@H]1Cc2c(O)cc(O)cc2O[C@@H]1c1ccc(O)c(O)c1)c1cc(O)c(O)c(O)c1
inactive: outcome [1] | Potency [2] | outcome [3] | outcome [4] | outcome [8] | Potency [9] | max response [10] 2.25% | outcome [11] | outcome [12]

O=C(OC[C@H]1O[C@@H](OC(=O)c2cc(O)c(O)c(O)c2)[C@H](OC(=O)c2cc(O)c(O)c(O)c2)[C@@H](OC(=O)c2cc(O)c(O)c(O)c2)[C@@H]1O)c1cc(O)c(O)c(O)c1
inactive: outcome [1] | Potency [2] | outcome [3] | outcome [4] | outcome [8] | max response [10] -2.07% | outcome [11]
active: Potency [5] 12.6 µM | Potency [7] 3.98 µM

C=CC(=C)CCC=C(C)C
inactive: Potency [14] | outcome [1] | Potency [2] | outcome [3] | outcome [4] | Potency [5] | Potency [6] | Potency [7] | outcome [8] | Potency [9] | max response [10] 1.58% | outcome [11] | outcome [12]

CCCCCCCCCC=O
inactive: outcome [1] | Potency [2] | outcome [3] | outcome [4] | Potency [5] | Potency [6] | Potency [7] | outcome [8] | Potency [9] | max response [10] 0.0179% | outcome [11] | outcome [12]

CC(C)=CCCC(C)(OC1OC(COC2OC(CO)C(O)C2O)C(O)C(O)C1O)C1CCC2(C)C1C(O)CC1C3(C)CCC(OC4OC(CO)C(O)C(O)C4OC4OC(CO)C(O)C(O)C4O)C(C)(C)C3CCC12C (stereo not drawn)
inactive: outcome [1] | Potency [2] | outcome [3] | outcome [4] | Potency [5] | Potency [6] | Potency [7] | outcome [8] | Potency [9] | max response [10] 2.08% | outcome [11] | outcome [12] | outcome [13]

CC(C)=CCC[C@](C)(O[C@@H]1O[C@H](CO)[C@@H](O)[C@H](O)[C@H]1O)[C@H]1CC[C@]2(C)[C@@H]1[C@H](O)C[C@@H]1[C@@]3(C)CC[C@H](O[C@@H]4O[C@H](CO)[C@@H](O)[C@H](O)[C@H]4O[C@@H]4O[C@H](CO)[C@@H](O)[C@H](O)[C@H]4O)C(C)(C)[C@@H]3CC[C@]12C
inactive: outcome [1] | Potency [2] | outcome [3] | outcome [4] | Potency [5] | Potency [7] | outcome [8] | max response [10] 4.23% | outcome [11] | outcome [12] | outcome [13]
